Growth data for 8 compounds are collected here from PubChem BioAssay (NCI).

Test systems include NCI-H23 lung; NCI-H226 lung; NCI-H322M lung; HOP-62 NSCLC; NCI-H460 lung; HOP-92 NSCLC; NCI-H522 lung; A549/ATCC NSCLC; 786-0 renal; COLO 205 colon; DU-145 prostate; MDA-MB-231 breast; RXF 393 renal; SF-268 CNS; SF-539 CNS; UACC-257 melanoma; M14 melanoma; K-562 leukemia; MALME-3M melanoma; SF-295 CNS.
What all share (experiment): NCI-60 one-dose screen, 48 h (100 = growth as untreated, 0 = no growth, -100 = all killed)
What all share (settings): 10 µM unless noted

About 83,000 compounds went through this panel and 20% of them were active in at least one assay; those are over-represented in the sample as a whole.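 Method: cells in 96-well plates; compound added at one concentration; 48 h incubation; percent growth measured; values under 10 scored active.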 Values without a mark were called inactive. Activity calls are given as the source filed them.

As to `Cc1cc(C)nc(NC(N)=NCCc2ccccc2)n1`, the growth in the test on NCI-H23 lung was 50.4%; in the test with NCI-H226 lung it was 52.6%; in the test on NCI-H322M lung, 52.1%; with HOP-62 NSCLC, 52.4%; with NCI-H460 lung, 23.9%; in the test on HOP-92 NSCLC it was 39.2%. For the same compound, the growth was 29.9% in the test on NCI-H522 lung; 33.1% with A549/ATCC NSCLC; 50.1% in the test on 786-0 renal; 40.1% in the test with COLO 205 colon; 42.6% in the test with DU-145 prostate; 51.6% in the test with MDA-MB-231 breast. The growth is 51.4% with RXF 393 renal; 39.5% in the test on SF-268 CNS; 36.7% in the test on SF-539 CNS; 30.2% in the test on UACC-257 melanoma; 31.8% in the test with M14 melanoma.
`Cc1ccc(-c2nn(Cc3cn(-c4cc(C)nc5ccccc45)nn3)c3ncnc(N)c23)cc1`: the growth was 68.7% in the test on NCI-H23 lung; 35% in the test with NCI-H226 lung; 40.6% in the test with NCI-H322M lung; 68.4% with NCI-H460 lung; -0.284% (active) in the test on HOP-92 NSCLC; 55.5% in the test with NCI-H522 lung. Further, the growth is 44.1% in the test on A549/ATCC NSCLC; 48.6% in the test on 786-0 renal; 54.7% with COLO 205 colon; 47.8% in the test on DU-145 prostate; 53.2% in the test with K-562 leukemia; 52.5% in the test with MALME-3M melanoma. The growth in the test on MDA-MB-231 breast was 33.1%; in the test on RXF 393 renal, 27.3%; with SF-268 CNS it was 35.8%; with SF-295 CNS, 66.5%; in the test on SF-539 CNS, 74.7%; in the test on UACC-257 melanoma, 42.5%. Besides, in the test with M14 melanoma, the growth was 52.7%.
Regarding `CN1CCN(c2ccc3nc(-c4[nH]ncc4Nc4ncnc5c4OCCCN5)[nH]c3c2)CC1`, the growth in the test on NCI-H23 lung was -53.9% (active); in the test with NCI-H226 lung, -76.4% (active); with NCI-H322M lung, -67.3% (active); with NCI-H460 lung, -69.8% (active); in the test on HOP-92 NSCLC, -29.3% (active); in the test with NCI-H522 lung, -26.2% (active). Also, the growth in the test on A549/ATCC NSCLC is -63% (active); in the test with 786-0 renal, -59.3% (active); with COLO 205 colon, -72.5% (active); with DU-145 prostate, -27.6% (active); with K-562 leukemia it was 7.54% (active); in the test on MALME-3M melanoma, -76.1% (active). In addition, the growth in the test with MDA-MB-231 breast was -37.8% (active); in the test with RXF 393 renal, -89.3% (active); in the test on SF-268 CNS, -51% (active); in the test on SF-295 CNS, -90.4% (active); with SF-539 CNS it was -86.7% (active); with UACC-257 melanoma it was -20.5% (active). For the same compound, the growth in the test with M14 melanoma was -74.9% (active).
Take `O=[N+]([O-])c1ccc(/C=N\Nc2ccccc2)cc1`: the growth with NCI-H23 lung is 93.9%; with NCI-H226 lung, 87.7%; in the test on NCI-H322M lung it was 83%; in the test on NCI-H460 lung it was 76.7%; in the test with HOP-92 NSCLC, 100%; in the test with NCI-H522 lung, 61%. Besides, the growth in the test on A549/ATCC NSCLC was 57.7%; with 786-0 renal, 87.2%; in the test with COLO 205 colon it was 105%; with DU-145 prostate, 97.1%; with K-562 leukemia, 25.2%; with MDA-MB-231 breast, 68.2%. Further, the growth was 107% with RXF 393 renal; 73.5% in the test on SF-268 CNS; 55.3% with SF-295 CNS; 107% in the test on SF-539 CNS; 97.2% with UACC-257 melanoma; 31.6% with M14 melanoma.
On to `O=C(O[C@@H]1Cc2c(O)cc(O)cc2O[C@@H]1c1cc(O)c(O)c(O)c1)c1cc(O)c2c(c1)OCO2`, for which the growth with NCI-H23 lung was 92.6%; in the test on NCI-H226 lung, 93%; in the test with NCI-H322M lung, 107%; with NCI-H460 lung it was 105%; in the test with HOP-92 NSCLC it was 95.1%; in the test with NCI-H522 lung, 83.3%. The growth with A549/ATCC NSCLC was 82.5%; with 786-0 renal it was 94.4%; in the test with COLO 205 colon, 104%; in the test on DU-145 prostate, 99.7%; in the test on K-562 leukemia it was 91%; in the test on MALME-3M melanoma, 108%. Moreover, the growth with MDA-MB-231 breast is 101%; in the test with RXF 393 renal, 111%; with SF-268 CNS, 97%; in the test on SF-295 CNS, 103%; in the test on SF-539 CNS, 108%; in the test on UACC-257 melanoma it was 83%. The growth in the test with M14 melanoma was 91.9%.
For `C=C(C)[C@@H]1CC[C@]2(C)[C@H](CC=C3[C@@H]4CC(C)(C)CC[C@]4(C=O)CC[C@]32C)[C@@]1(C)CCCN`, the growth with NCI-H23 lung is 86.4%; in the test on NCI-H226 lung, 85.5%; in the test on NCI-H322M lung it was 86.5%; in the test on NCI-H460 lung, 86.3%; with HOP-92 NSCLC, 62%; in the test with NCI-H522 lung, 91.8%. The growth with A549/ATCC NSCLC is 77.6%; in the test with 786-0 renal it was 90.4%; with COLO 205 colon, -62.3% (active); in the test with DU-145 prostate, 93.3%; in the test with K-562 leukemia, 1.54% (active); in the test with MALME-3M melanoma, 68.8%. In addition, the growth in the test with MDA-MB-231 breast is 75.2%; in the test with RXF 393 renal, 67.1%; with SF-268 CNS, 83.2%; with SF-295 CNS, 93.2%; in the test on SF-539 CNS, 89.3%; in the test on UACC-257 melanoma, 81%. In the test with M14 melanoma, the growth was 63.9%.
Turning to `COc1ccc2c(c1)c(-c1nc(-c3cn(C)c4ncccc34)cs1)cn2CCCN1CCCCC1`, the growth in the test with NCI-H23 lung was 79.4%; in the test on NCI-H226 lung it was 67.1%; in the test on NCI-H322M lung it was 80.3%; with NCI-H460 lung, -40.4% (active); in the test with HOP-92 NSCLC it was 48.7%; in the test with NCI-H522 lung, 87.7%. For the same compound, the growth in the test with A549/ATCC NSCLC is 25.2%; in the test on 786-0 renal, -31.3% (active); with COLO 205 colon, -65.8% (active); in the test with DU-145 prostate, 42.9%; with K-562 leukemia it was -48.4% (active); in the test with MALME-3M melanoma it was 81.1%. For the same compound, the growth with MDA-MB-231 breast was 44.2%; in the test with RXF 393 renal, 65%; in the test with SF-268 CNS, 76.6%; in the test on SF-295 CNS it was 91.6%; in the test on SF-539 CNS it was 43.9%; with UACC-257 melanoma it was 96%.
As to `O=C1C(=O)N(CCCCn2cc(-c3ccccc3)nn2)c2ccccc21`, the growth in the test with NCI-H23 lung is 101%; in the test on NCI-H226 lung, 106%; with NCI-H322M lung it was 103%; with NCI-H460 lung it was 99.9%; in the test with HOP-92 NSCLC, 101%; with NCI-H522 lung, 100%. Further, the growth is 108% in the test with A549/ATCC NSCLC; 102% with 786-0 renal; 112% in the test with COLO 205 colon; 105% in the test on DU-145 prostate; 109% in the test with K-562 leukemia; 92.9% in the test with MALME-3M melanoma. In addition, the growth was 102% in the test on MDA-MB-231 breast; 114% with RXF 393 renal; 101% in the test with SF-268 CNS; 102% in the test on SF-295 CNS; 93.9% in the test on SF-539 CNS; 100% in the test with UACC-257 melanoma. In addition, in the test on M14 melanoma, the growth was 96.1%.
